High-throughput results (PubChem BioAssay)
D1 potentiator: Potentiators of Human D1 Dopamine Receptor: qHTS; D(1A) dopamine receptor (Homo sapiens), P21728; HEK293 TREx D1 cells, calcium flux, dopamine EC20 potentiation; actives 0.036% (n = 360,000); potentiation, % at 10 µM; in the data active = potentiation above about 30%
D1 agonist: Allosteric Agonists of the Human D1 Dopamine Receptor: qHTS | D(1A) dopamine receptor (Homo sapiens), P21728 | HEK293 T-REx D1 cells, calcium flux, agonist mode | activation, % at 2 µM | actives 1% (n = 360,000)
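Tetracycline-induced HEK293 TREx D1 cells, force-coupled to calcium signalling, were dye-loaded with a no-wash calcium kit. Compound was pin-added after a 10 s baseline. Fluorescence was read kinetically at 1 cycle/s for 180 s, with calcium rises flagged as agonism.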
D1 antag: Antagonist of Human D 1 Dopamine Receptor: qHTS. D(1A) dopamine receptor (Homo sapiens), P21728. actives 3.2% (n = 360,000). AID 504652, 2011. activity change, negative = inhibition, % at 10 µM. HEK293 TREx D1 cells, calcium flux, dopamine EC80; stronger effect = lower value; in the data active = activity change below about -30%
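Compound effects on dopamine-evoked calcium signalling were measured in tetracycline-induced HEK293 Trex D1 cells. Dopamine at EC80 followed a 180 s compound pre-read, and fluorescence was tracked kinetically for 180 s more.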
TRHR ag: qHTS for Small Molecule Agonists and Allosteric Enhancers of Human TRH Receptor: Primary Screen for Agonists; Thyrotropin-releasing hormone receptor (Homo sapiens), P34981; TRHR cells, calcium flux fluo-8, FDSS agonist mode; activation, % at 2 µM; actives 0.18% (n = 360,000)
Target sequence (P34981 whole entry, looked up): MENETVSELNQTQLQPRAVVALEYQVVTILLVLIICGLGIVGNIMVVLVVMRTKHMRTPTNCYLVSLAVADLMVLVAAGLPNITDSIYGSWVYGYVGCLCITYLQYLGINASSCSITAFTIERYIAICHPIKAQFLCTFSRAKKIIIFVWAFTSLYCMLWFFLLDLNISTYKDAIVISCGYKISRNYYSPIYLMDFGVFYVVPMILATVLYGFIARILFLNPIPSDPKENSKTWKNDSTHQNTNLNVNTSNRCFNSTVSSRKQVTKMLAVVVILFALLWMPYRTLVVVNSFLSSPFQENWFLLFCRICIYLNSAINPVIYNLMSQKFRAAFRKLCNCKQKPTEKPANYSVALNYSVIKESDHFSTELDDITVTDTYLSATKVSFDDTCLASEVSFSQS
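TRHR-expressing cells loaded with fluo-8 calcium dye; 23 nL library compound pin-transferred, kinetic FDSS fluorescence (Ex 480/Em 530) recorded about 180 s for agonist-induced calcium release, before a 10 nM TRH EC20 addition for potentiator mode.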
TRHR PAM: qHTS for Small Molecule Agonists and Allosteric Enhancers of Human TRH Receptor: Primary Screen for Enhancers; Thyrotropin-releasing hormone receptor (Homo sapiens), P34981; TRHR cells, fluo-8 calcium fluorescence, EC20 TRH enhancement; enhancement, % at 2 µM; actives 0.66% (n = 360,000); AID 493056, 2011; in the data active = enhancement above about 30%
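Enhancer read-out: after compound pinning and an initial kinetic agonist-mode read, an EC20 of TRH (10 nM final) was injected and fluo-8 calcium signal (Ex 480/Em 530) followed at 1 s/cycle for 100 cycles in TRHR-expressing cells.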
Of the large screens only hits and unclear results are named; the others gave an inactive call. Shown are actives, neighbours in structure and some others; about 4.7% of the full set was active somewhere. Rule as the data show it, unless noted: active = activation above about 30%; inactive = the rest.

OCCN(CCCn1c(-c2ccncc2)nc2ccccc21)c1nc(CN2CCCCC2)cs1	none
CC(C)c1nnc(NC(=O)c2nc(S(=O)(=O)Cc3ccc(F)cc3)ncc2Cl)s1	none
CCc1ccc2oc(C(=O)Nc3ccccc3OC)cc(=O)c2c1	none
Oc1ccc(C[C@@H]2CNCCN2CCC23CC4CC(CC(C4)C2)C3)cc1	D1 agonist 95.5
COC(=O)c1cc(C(=O)NCCCN2CCOCC2)cc([N+](=O)[O-])c1	none
COc1ccc(C[C@H]2CN3C(=NC[C@@H]3C(C)C)N2C[C@H](C)NC(=O)c2ccc(C)c(Br)c2)cc1	none
CCOC(=O)C(C)N1C(=O)S/C(=C/c2cc(C)n(-c3ccccn3)c2C)C1=O (stereo unspecified)	D1 antag -45
CN(C)c1ccc(-c2nc(-c3ccccn3)no2)cc1[N+](=O)[O-]	D1 antag -39
CCOC(=O)C1=C(C)NC2=C(C(=O)CCC2)C1c1ccc(O)c(OCC)c1 (stereo unspecified)	TRHR PAM 34.1
CCOc1ccc(CNC(=O)c2cccc(NC(=O)C3=C(C)OCCS3)c2)cc1	none
Cc1ccc2nc(-c3ccco3)c(Nc3ccc4c(c3)OCCO4)n2c1	none
C=CCNC(=O)c1ccc(C2SCC(=O)N2Cc2ccccc2)cc1 (stereo unspecified)	none
NC(=O)C1CN(C(=O)c2nn(Cc3ccccc3)c(=O)c3ccccc23)c2ccccc2O1 (stereo unspecified)	TRHR PAM 36.8
CC1CCC2C(=O)N(c3ccc(Cc4ccncc4)cc3)C(=O)C2C1 (stereo unspecified)	D1 antag -30
CC1(C)CC(=O)C2=C(C1)Nc1ccccc1NC2	D1 antag -51
COc1cc(/C=C2\SC(=O)NC2=O)ccc1Oc1cnccn1	D1 antag -40.8
O=C1CCc2cc(NS(=O)(=O)c3ccc(F)cc3)cc3c2N1CCC3	D1 antag -38
CC(=O)n1cc(/C=N/NC(=O)c2ccccc2O)c2ccccc21	none
COc1cc(Br)c(C2CC(=O)Nc3cc4c(cc32)OCCO4)cc1OC (stereo unspecified)	none
Cc1ccc(S(=O)(=O)N2CCN(c3nc(CN4CCCC4)nc4sc(C)c(C)c34)CC2)cc1	D1 antag -35
Cc1ccc(C)c2sc(NC(=O)c3ccc(S(=O)(=O)N4CCC(C)CC4)cc3)nc12	none
CC1CC(C)CN(C(=O)c2ccc3c(c2)N(Cc2ccccc2)CCS3)C1 (stereo unspecified)	none
Cc1ccc(S(=O)(=O)NC(=O)c2cc(C)n(CCCN3CCOCC3)c2C)cc1	none
COc1cc(C(CC(=O)Nc2ccc(F)cc2F)N2Cc3ccccc3C2=O)cc(OC)c1OC (stereo unspecified)	none
CCCCN(CC)Cc1ccc(CNS(=O)(=O)c2cc3c(cc2Cl)NC(=O)CO3)o1	none
CC(C)Oc1ccc(C(CC(=O)NCCCN(C)C)c2ccc(F)cc2)cc1 (stereo unspecified)	D1 antag -37
CC(Sc1nnnn1C)C(=O)Nc1ccccc1 (stereo unspecified)	none
CCOc1ccc(OCC)c(NS(=O)(=O)c2ccc(-c3coc(C)n3)cc2)c1	none
COc1cccc(NC(=O)c2sc3nc(C)c(C(=O)Nc4ccc(C)cc4C)c(-c4ccccc4Cl)c3c2N)c1	D1 antag -30.7
CCN(c1ccccc1)S(=O)(=O)c1ccc(NC(=O)c2nc(S(C)(=O)=O)ncc2Cl)cc1	D1 antag -34
CC12CCC(=O)N1C(C(=O)N1CCN(c3cccc(Cl)c3)CC1)CS2 (stereo unspecified)	D1 antag -60.9 (no result: D1 potentiator)
CCN(CC)Cc1cc(CCNC(=O)c2ccc(Cl)cc2)ccc1O	none (no result: D1 antag)
CCCCCCc1cc2cc(C(=O)NCc3ccccc3)c(=N)oc2cc1O	none
Oc1ccc(C2CNCc3sccc32)cc1O (stereo unspecified)	D1 agonist 92, D1 antag -96
